Compounds with a hit are over-represented: about 4.7% of the library has one in this group of screens.
SDO1 yeast rescue: growth rescue of sdo1-depleted yeast, primary screen, S. cerevisiae, bone marrow failure model; z-score at 10 µM; hit rate 0.21% among 140,000; S. cerevisiae sdo1-depleted JHY4D growth rescue, OD600 30 h; active compounds read high; pdr5 snq2 efflux-pump mutant strain;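 active means z-score above 3 at both the 24 hr and the 30 hr optical density reads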;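 further: z-score against mean and SD of all compound wells on the same plate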
Cav3 T inh: Cav3.2 calcium influx blockers – cell-based, Fluo-4 calcium fluorescence, FDSS, MLSMR library, primary screen | Voltage-dependent T-type calcium channel subunit alpha-1H (Homo sapiens), O95180 | Cav3.2-expressing cells; active compounds read low | B-score at 10 µM | hit rate 4% among 100,000;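 active means single-dose well whose peak fluorescence ratio is a statistical outlier from its plate by either plate-standardised score or position-corrected B-score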
PLK1 kinase inh: human PLK1 kinase inhibitors, primary screen, biochemical, TR-FRET. Serine/threonine-protein kinase PLK1 (Homo sapiens), P53350. recombinant PLK1 kinase, TR-FRET peptide phosphorylation. inhibition, % at 10 µM. hit rate 0.53% among 97,000. AID 619, 2007;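 active means inhibition of 50% or more in the single-concentration screen; inactive means inhibition below 50%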;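 further: 0% = DMSO max control and 100% = H-89 dihydrochloride min control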
Target sequence (P53350 whole entry, looked up): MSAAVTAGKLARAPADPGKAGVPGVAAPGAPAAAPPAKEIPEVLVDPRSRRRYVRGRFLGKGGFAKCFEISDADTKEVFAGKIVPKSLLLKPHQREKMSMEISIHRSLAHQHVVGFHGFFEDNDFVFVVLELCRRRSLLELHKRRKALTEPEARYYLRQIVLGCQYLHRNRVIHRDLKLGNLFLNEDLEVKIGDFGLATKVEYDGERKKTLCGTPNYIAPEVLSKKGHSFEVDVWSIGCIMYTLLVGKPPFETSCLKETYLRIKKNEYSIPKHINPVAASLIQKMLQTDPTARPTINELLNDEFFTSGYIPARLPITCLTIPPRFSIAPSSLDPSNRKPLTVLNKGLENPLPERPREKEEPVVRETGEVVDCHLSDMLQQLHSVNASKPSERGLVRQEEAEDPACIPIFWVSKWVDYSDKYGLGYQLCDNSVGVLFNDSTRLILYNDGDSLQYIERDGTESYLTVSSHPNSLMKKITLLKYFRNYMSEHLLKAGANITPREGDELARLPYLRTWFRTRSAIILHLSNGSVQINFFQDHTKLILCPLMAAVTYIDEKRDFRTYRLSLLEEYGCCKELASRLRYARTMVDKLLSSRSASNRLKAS
PTK2B oligo ant: antagonists of Pyk2 self-association, primary screen, Q293 cells, FERM NanoBiT luminescence, HTS; Protein-tyrosine kinase 2-beta (Homo sapiens), Q14289; active compounds read low; z-score (the deposit names both 25 µM and 10 µM); hit rate 0.83% among 99,000; AID 1347419, 2020;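 active means Z-score of -3 or lower, scaled per plate to the spread of control and sample wells; inactive means z-score above -3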;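 further: negative z-score means lost luminescence so less FERM oligomerization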
DAT uptake mod: changed hDAT dopamine uptake under cocaine IC80, either direction, primary screen, cocaine antagonist project, cell-based, LLC-PK1 hDAT, [14C]-dopamine uptake, MLSMR | LLC-PK1 hDAT cells, [14C]-dopamine uptake with cocaine IC80; actives deviate in either direction | B-score at 10 µM | hit rate 1.3% among 110,000;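 active means Z score or B-score, a plate-position-corrected score, falls beyond the plate's 99.7% confidence bounds, in either direction; inactive means both scores lie inside the 99.7% bounds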;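 further: scored against the spread of the other compound wells on the same plate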
PLK1 PBD inh: Plk1 polo box domain binding inhibitors, primary screen, biochemical, fluorescence polarization; Plk1 PBD phosphopeptide binding; inhibition, %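 (tested at about 20 µM)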; Serine/threonine-protein kinase PLK1 (Homo sapiens), P53350; hit rate 0.13% among 97,000; in the data active means inhibition above about 34%, passing the limit was not always enough
An asterisk follows results filed as active; . = no result shown.

SMILES	SDO1 yeast rescue	Cav3 T inh	PLK1 kinase inh	PTK2B oligo ant	DAT uptake mod	PLK1 PBD inh
CCOc1cc(CN2CCN(c3cccc(C(F)(F)F)c3)CC2)ccc1O	-1.3	-0.45	-13	-0.99	1.1	-8
CC(=O)NCC(=O)OC(C(=O)c1ccccc1)c1ccc(Cl)cc1 (stereo not given)	-0.16	.	.	.	.	.
CCOc1ccc(S(=O)(=O)Nc2cccc(Cl)c2)cc1	.	-3.7*	-16	-0.8	-0.38	-1
COC(=O)C1=C(C(=O)OC)[C@@H]2N(C)c3ccccc3[C@@]23C[C@@H](C(=O)OC)N(C(=O)c2cc(C)oc2C)C3=N1	.	-0.2	.	.	0.6	.
Cc1noc(C)c1CSc1nc2sc(C)c(C)c2c(=O)n1C1CCCC1	-0.5	-5.8*	-10	-0.65	-0.99	0
CC(=O)N1CCN=C1SCc1ccccc1	1.1	0.42	-12	.	-0.006	-16
Cc1ccc2c(CC(=O)Nc3nc(C)cs3)coc2c1	-0.62	-6.8*	0	-0.22	0.59	1
N#Cc1c(-c2ccco2)nc(SCC(=O)Nc2ccc(S(N)(=O)=O)cc2)[nH]c1=O	0.37	.	-12	.	.	-28
Cc1ccc(NC(=S)NC(NC(=O)c2ccco2)C(Cl)(Cl)Cl)cc1 (stereo not given)	-0.46	-0.85	-1	-0.35	0.041	13
CN(C)c1ccc(NC(=O)CN2CCN(S(=O)(=O)c3cc(Cl)ccc3Cl)CC2)cc1	-1.4	-4.1*	-7	-0.41	0.085	-32
OCCN(CCO)c1ncnc2c1sc1nc(N3CCOCC3)c3c(c12)CCCC3	0.68	0.71	-2	-0.93	4.1*	5
COc1ccc2cc(C3(C)NC(=O)N(CC(=O)NCCC4=CCCCC4)C3=O)ccc2c1 (stereo not given)	-0.8	-7.4*	-8	-1.1	0.56	-7
Cc1cccc(N/C(N)=N/c2nc(C(F)(F)F)cc(=O)[nH]2)c1C	-0.05	.	.	.	.	.
CCCSc1nc(NCc2ccco2)c2c3c(sc2n1)COC(C)(C)C3	-0.5	-5.6*	-3	0.79	1.3	-23
CCc1ccc(CN(C)CC(=O)Nc2sccc2C#N)cc1	-0.57	.	.	0.23	.	.
CC1(C)Cc2c(C#N)c(N3CCN(C(=O)c4ccco4)CC3)nc(Cc3ccccc3)c2CO1	0.29	-4.6*	-12	-1.8	0.85	22
OC(CN(c1ccccc1)c1ccccc1)Cn1cnc2ccccc21 (stereo not given)	-1.2	-5*	-4	-0.66	-0.016	8
CCn1c(COc2ccc(C)cc2)nnc1SCc1nc2ccccc2[nH]1	-0.42	-0.73	-8	0.52	0.67	12
COc1ccc(CCNC(=O)C2CCCN(Cc3nc(-c4ccccc4C)oc3C)C2)cc1OC (stereo not given)	-1.5	.	15	-0.08	.	26
CC(C)(C)C(=O)Nc1cccc(-c2nc3ccccc3[nH]2)c1	0.09	-1.3	5	-0.44	2.2	-9
O=S(=O)(Cc1cc(Sc2ccc(Cl)cc2)nc(-c2ccccc2)n1)c1ccccc1	0.02	-4*	-9	0.02	-0.13	-20
CCSC1=C(C#N)C2(CCCC2)C(C#N)=C(N)N1	0.05	0.78	-17	-0.81	-2.7*	32
Cn1c(N)c(C#N)c2c(c1=S)CSC(C)(C)C2	0.35	-1.5	8	-0.03	-7.8*	17
O=C(CN1CCC(C(O)(c2ccccc2)c2ccccc2)CC1)Nc1ccccc1	-1.8	-2.4*	-12	-1.3	0.6	3
CC(C)(C)C1=Nn2c(nnc2-c2n[nH]c3c2CCC3)SC1	0.48	-0.32	35	0.47	0.041	-30
SMILES	SDO1 yeast rescue	Cav3 T inh	PLK1 kinase inh	PTK2B oligo ant	DAT uptake mod	PLK1 PBD inh
COc1ccc(OC)c2c1C(=O)c1ccccc1C2=O	0.85	-8.9*	-14	.	0.38	32
Cc1ccc(COn2c(-c3ccc(Cl)cc3Cl)nc3ncccc32)cc1	-1.7	-5.4*	-8	-0.99	0.25	-4
O=C(NCc1nnc(SCc2ccc(F)cc2)n1-c1ccc(F)cc1)C12CC3CC(CC(C3)C1)C2	-0.03	.	.	.	.	.
COc1ccc(NC(=O)c2ccco2)cc1NC(=O)c1cccc(OC(C)C)c1	-0.68	-5.6*	-7	0.86	2.6	-6
O=C(NCCC1=CCCCC1)C1CCN(S(=O)(=O)c2ccc(Br)s2)CC1	-0.89	.	.	.	.	.
CNc1nc(Nc2ccc(C(C)=O)cc2)nc(OC(C(F)(F)F)C(F)(F)F)n1	-1	-0.61	-1	-3.2*	-5.9*	-3
Cc1ccc(C(=O)NNC(=S)NC(=O)c2ccc(Cl)cc2)cc1	0.86	-4.2*	-15	0.81	-1.7	13
O=S(=O)(Nc1ccc2c(c1)CCC2)c1cccs1	0.51	-5.6*	-8	-0.66	0.3	-6
COc1ccccc1CNC(=O)C/C(C)=N/NC(=O)COc1ccc(C)cc1Br	0.77	.	.	.	.	.
COc1ccc(N2C(C(C)=O)=NN(c3ccccc3)C2c2cccs2)cc1 (stereo not given)	-0.69	-0.47	0	-2.3	1.4*	-24
Clc1cccc(-c2nc(NCc3cccnc3)c3ccccc3n2)c1	-1.8	-0.83	-6	-3.7*	0.13	-1
CCN(CC)C(=O)CSc1nc(-c2cccs2)cc(-c2cccs2)c1C#N	-1.6	-6*	-17	-1.5	1.3	-4
COCC(C)n1c(C)cc(C(=O)COC(=O)c2n[nH]c3ccccc23)c1C (stereo not given)	-0.71	-2.8	-12	-0.68	0.76	-21
COc1ccc(Nc2oc(-c3cccs3)nc2C#N)cc1	-1.8	-4.4*	-21	-0.94	-0.15	23
CC(NC(=O)c1cccs1)c1n[nH]c(=S)n1C (stereo not given)	-0.1	.	.	1.1	.	.
N#Cc1c(NCCN)nc(NCc2ccccc2)c2c1CCN(Cc1ccccc1)C2	.	-1.2	5	0.33	0.27	4
Cn1c(=NC(=O)C2CC2)sc2cccc(F)c21	0.76	-0.65	67*	.	-0.0038	28
Cc1nn(-c2ccccc2)c(C)c1/C=C/C(=O)OCC(=O)Nc1ncc(C(F)(F)F)cc1Cl	0.99	.	.	.	.	.
CCN(C(=O)Cc1ccc(Br)cc1)C1CCCCC1	-0.44	-4.4*	-4	-1	0.43	-3
C=CCSc1nnc(-c2cc3c(C(F)(F)F)nn(C)c3s2)n1C	0.52	-0.52	-13	-0.01	-8.8*	-4
CN(CCOc1ccccc1)S(=O)(=O)c1ccc2oc3ccccc3c2c1	-0.64	-5.4*	-5	-1.4	-0.79	-10
CC(=O)Nc1cccc(-c2csc(Nc3cc(C)ccn3)n2)c1	-2.2	-3	-11	-1	3.1*	-4
O=C(CSc1nnc(-c2ccccc2)c(-c2ccccc2)n1)N1CCc2ccccc21	-0.57	-4.5*	-3	-2.2	1.6	-3

Source: PubChem (several laboratories)
